NALP3 yeast inh: blocks the NALP3 inflammasome reconstituted in yeast; 0.39% of 330,000 active; Yeast reconstituted NLRP3/ASC/caspase-1, beta-gal luminescence, 24 h; inhibition, % at 10 µM; AID 2825;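 active = inhibition of 50% or more; inactive = inhibition below 50%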;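 also: plate controls were induced DMSO wells for no effect and uninduced yeast grown without galactose for full effect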
TIM10 inh: inhibits growth of TIM10 yeast strain | S. cerevisiae TIM10 strain growth, BacTiter-Glo luminescence, 24 h | inhibition, % at 10 µM | AID 463195 | 1.4% of 330,000 active;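 active = inhibition of 40% or more at the single tested concentration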;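 also: wild-type TIM10 isogenic control strain grown at permissive 25 °C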
PfHsp90 set2: reduces growth (ATP signal) of yeast expressing P. falciparum Hsp90 | S. cerevisiae expressing PfHsp90, BacTiter-Glo ATP, 48 h; yeast lacking PDR1 and PDR3 efflux regulators | inhibition, % at 9.4 µM | 0.32% of 310,000 active;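 active = every replicate shows inhibition above about 80%, whatever the replicate mean, limit read from the data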;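 also: 0% = DMSO neutral controls and 100% = 20 µM radicicol positive controls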
tim10-1 inh: inhibits growth of tim10-1 mutant yeast; S. cerevisiae tim10-1 ts strain growth, BacTiter-Glo, 24 h; inhibition, % at 20 µM; 2.2% of 330,000 active;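 active = inhibition of at least 40%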;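 also: mutant grown at 25 °C; 0% = DMSO wells with yeast and 100% = wells holding no yeast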
tim23-1 inh: tim23-1 yeast growth inhibition; S. cerevisiae tim23-1 growth, BacTiter-Glo luminescence, 24 h; inhibition, % at 20 µM; 1.3% of 330,000 active; AID 463212;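 active = growth inhibition of the mutant yeast at or above 50%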;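 also: temperature-sensitive mutant grown at 25 °C; plate controls were DMSO-treated mutant yeast for no effect and medium wells lacking yeast for full effect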
tim10-1 conf: tim10-1 yeast growth inhibition, confirmed; S. cerevisiae tim10-1 ts strain growth, BacTiter-Glo, 24 h; 56% of 7,400 active; inhibition, % at 20 µM; shares compounds with tim10-1 inh; AID 463213;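 active = inhibition of yeast growth at or above a set limit in either of two repeat tests at 20 µM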;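 also: tim10-1 mutant grown at permissive 25 °C to find synthetic lethal compounds; 0% = DMSO yeast wells and 100% = medium wells without yeast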
* marks the source's active call; other numbers are inactive results; . = no result shown. In the library only some 3.7% were active in any assay of this set; here they are far more common.

SMILES | NALP3 yeast inh | TIM10 inh | PfHsp90 set2 | tim10-1 inh | tim23-1 inh | tim10-1 conf
Oc1ccc(-c2nnc(SCC3CCCCC3)o2)cc1 | 6 | 32 | . | 44* | 22 | 28
N#Cc1nc(-c2ccco2)oc1N1CCc2ccccc2C1 | 23 | 15 | 25 | 44* | 32 | 27
COc1ccccc1/C=C/C(=O)OCC(=O)Nc1c(C)nn(-c2ccccc2)c1C | 6 | 14 | . | 45* | 31 | 29
NCCC1CN(C(=O)OCc2ccccc2)c2ccccc21 (centres undefined) | . | . | 4 | . | . | .
C#CCn1c(=NC(=O)c2cc(Cl)sc2Cl)sc2cc(S(N)(=O)=O)ccc21 | 16 | 22 | -30 | 47* | 30 | 33*
CC(=O)Nc1ccccc1C(=O)N1CCN(Cc2ccc3c(c2)OCO3)CC1 | 25 | -4 | -9 | -7 | -6 | .
Cc1cccn2c(=O)c(C=O)c(N3CCCCC3)nc12 | 13 | -4 | 7 | 21 | 35 | .
COc1ccc(S(=O)(=O)N2CCOCC2)cc1NC(=O)c1ccc(=O)[nH]c1 | -10 | 1 | -12 | 9 | 11 | .
CCOC(=O)C1=NN(C(=O)Cc2ccccc2)C(O)(c2ccc(Cl)cc2)C1 (centres undefined) | 8 | 24 | 0 | 42* | 43 | 32*
CC(C)(C)C(=O)Oc1cc(N)n(S(=O)(=O)c2ccccc2)n1 | 14 | 5 | -13 | 26 | 5 | .
C/C(=N\Nc1cc(Cl)nc(C)n1)c1ccccc1 | -17 | 11 | . | 41* | 16 | 39*
CC1CN(c2nc3c(c(=O)n(Cc4ccc(Cl)cc4)c(=O)n3C)n2C)CC(C)O1 (centres undefined) | -7 | 38 | 4 | 44* | 19 | 26
COc1cc(/C=C(\C#N)C(=O)NC2CCCCC2)ccc1OCc1ccc(C(=O)O)cc1 | 12 | 22 | -16 | 35 | 30 | .
C=CCOC(=O)C1=C(C)NC(=O)NC1c1cc2c(cc1Br)OCO2 (centres undefined) | 8 | -2 | -9 | -11 | 1 | .
COc1ccccc1NS(=O)(=O)c1cccc(NC(=O)c2cncc(Br)c2)c1 | 13 | -8 | . | -5 | 1 | .
CCCn1nnc(NC(=O)c2cccc(OCc3ccccc3)c2)n1 | 23 | 29 | -18 | 44* | 32 | 36*
CCc1cc(C(=O)N2CCN(c3ncc(C(F)(F)F)cc3Cl)CC2)sc1C | 13 | 5 | 1 | 42* | 26 | 35*
O=C(O)/C=C/C(O)c1ccc(Cl)cc1 (centres undefined) | 9 | 12 | -2 | 18 | 12 | .
COc1ccc(-c2nnc3sc(-c4ccccn4)nn23)cc1 | 37 | -8 | . | 44* | 30 | 21
CSc1cccc(NC(=O)c2ccc(CN3CCc4ccccc4C3)cc2)c1 | 32 | 16 | 3 | 9 | 4 | .
CC1=Nc2cc(C(=O)N3CCCC3)ccc2Sc2ccc(C)cc21 | 16 | -2 | 17 | 11 | -2 | .
CCOC(=O)c1ccc(NC(=O)Cn2ncc(Cl)c(Cl)c2=O)cc1 | 10 | 31 | -15 | 40* | 31 | 18
O=C(N/N=C/C1CC=CCC1)c1cc(-c2cccnc2)nc2ccccc12 (centres undefined) | 2 | 2 | 0 | 12 | 19 | .
COc1cc(/C=C2\SC(=Nc3ccccc3OC)NC2=O)ccc1O | 9 | 15 | -4 | 16 | 39 | .
CCC(=O)N1CCc2cc(S(=O)(=O)NCCC(=O)N3CCN(c4cccc(C)c4)C(C)C3)ccc21 (centres undefined) | -4 | -8 | -2 | 11 | 4 | .
SMILES | NALP3 yeast inh | TIM10 inh | PfHsp90 set2 | tim10-1 inh | tim23-1 inh | tim10-1 conf
Nc1nn2c(-c3ccccc3)cc(=O)[nH]c2c1N=Nc1ccc(O)cc1 | 18 | 4 | 2 | 41* | 5 | 16
Cc1nc2cc(NS(=O)(=O)c3c(C)c(C)cc(C)c3C)ccc2s1 | 11 | 30 | 11 | 42* | 29 | 33*
CCOC(=O)c1c(NC(=O)CSc2nnc(CNc3ccc(OC)cc3)n2C)sc(C)c1C | 12 | 5 | . | 41* | 33 | 13
CC(C)(C)n1nnnc1C(c1cccs1)N1CCCc2ccccc21 (centres undefined) | -83 | 27 | -21 | 43* | 48 | 38*
COC(=O)c1ccccc1NC(=O)c1sc(=S)n(C)c1N | 2 | 35 | -22 | 46* | 30 | 22
Cc1ccc(O)c(C(=O)CC(=O)c2ccc(Cl)cc2)c1 | . | . | -40 | . | . | .
Cc1cc(C)n(C(=O)Cn2nc(C)c(Br)c2C)n1 | 12 | 4 | -3 | 3 | 22 | .
COc1cccc2c1C(=O)c1c(O)c3c(c(O)c1C2=O)C[C@@](O)(C(=O)CO)C[C@@H]3O[C@H]1C[C@H](N)[C@@H](O)[C@H](C)O1 | 40 | -20 | -30 | -13 | 36 | .
Cc1c(C(=O)N2CCOCC2)oc2ccc(S(=O)(=O)N3CCCC3)cc12 | 10 | 7 | -39 | 8 | -1 | .
Brc1ccc(-c2csc3ncnc(-n4nnc5ccccc54)c23)cc1 | -6 | 14 | -11 | 45* | 49 | 32*
O=C1NC(=O)/C(=C/c2cccc3ccccc23)S1 | 44 | 12 | -35 | 47* | 41 | 35*
COc1ccc(CNCc2cc(Cl)ccc2O)cc1 | 3 | -3 | 7 | 24 | 9 | .
CC(C)C(c1nnnn1C1CCCC1)N1CCCc2ccccc21 (centres undefined) | -57 | 25 | . | 41* | 39 | 37*
O=C(Cn1cnc2c(oc3ccccc32)c1=O)N1CCCC1 | 1 | 17 | -18 | 3 | 18 | .
COc1ccc(COC(=O)Nc2cc3c(C(F)(F)F)nn(C)c3s2)cc1 | 25 | 14 | -3 | 44* | 12 | 26
Cc1ccc(C(=O)Nc2ccc(C(=O)NCC3CCCO3)cc2)cc1 (centres undefined) | 20 | -7 | 7 | 5 | 2 | .
C/C(=N\O)c1cc(Cl)cc(Cl)c1O | 19 | 38 | -46 | 48* | 38 | 43*
COc1ccc(C)cc1NC(=O)NCCC1=CCCCC1 | -12 | 38 | . | 43* | 41 | 31*
CCCN(CCC)S(=O)(=O)c1ccc(NC(=O)COc2ccccc2)cc1 | 22 | 40 | 4 | 52* | 38 | 38*
CCC(C(=O)OCC(=O)Nc1cc(Cl)ccc1Cl)c1ccccc1 (centres undefined) | 11 | -21 | 2 | 1 | -3 | .
COc1ccc(NC(=O)c2cn(CCC#N)nc2-c2cccs2)cc1 | 12 | 36 | -20 | 41* | 28 | 25
CCCCN(CC)C(=O)c1oc2ccc(S(=O)(=O)N3CCCC3)cc2c1C | 28 | 17 | 8 | 24 | 24 | .
Cc1c(C(=O)N2CCc3ccccc3C2)oc2ccc(S(=O)(=O)N3CCCCCC3)cc12 | 7 | 21 | -2 | 43* | 36 | 22
Cc1c(Cl)cccc1NC(=O)c1nc(C)n(-c2cc(OC(C)C)c(Cl)cc2Cl)n1 | 12 | 30 | 2 | 43* | 26 | 26
O=C1NCCc2c1[nH]c1c(Cl)ccc(Cl)c21 | 29 | 33 | -16 | 42* | 1 | 36*
Cc1ccc(F)cc1NCC(=O)Nc1ccc(Cl)cc1F | 14 | 13 | 3 | 9 | 13 | .
COc1ccccc1-c1nc(SCC(=O)N2CCC(C(N)=O)CC2)n[nH]1 | 0 | 4 | -5 | -4 | 2 | .

Source: PubChem (several laboratories)
